The text below walks through data of PubChem BioAssay.

For part of these data: Potency and affinity values are given separately. Active and inactive are the calls of the source.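 The calls were made as follows, unless noted: active = fluorescence ratio normalized to control raised more than 50% in primary screen plus both repeat runs; inactive = the rest.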

The subject of experiment [1] is TRPC4 beta (transient receptor potential cation channel C4), mouse. The experiment is described as follows: TRPC4 cation channel opening, retest – cell-based, Fluo4 calcium, HEK293 TRPC4beta/mu-opioid, duplicates, 10 µM, confirmation (AID 2426).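 As to activation: percent rise of integrated ratio over buffer wells lacking compound which define 0%.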 The conditions noted are these: Fluo4 calcium fluorescence, at 10 µM; active compounds read high.
The subject of experiment [2] is transient receptor potential cation channel C4 beta (TRPC4), mouse. Put plainly: TRPC4 cation channel opening, second retest – cell-based, second round, Fluo4, HEK293 TRPC4beta/mu-opioid, 1 µM, confirmation (AID 2461;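 active = primary screen active and over 50% activation in each of two duplicate runs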). Particulars: Fluo4 calcium fluorescence, at 1 µM; active compounds read high.
Experiment [3] deals with TRPC4 (transient receptor potential cation channel C4 beta), mouse. Put plainly: potentiation of DAMGO EC20 TRPC4 response – cell-based, second round, Fluo-4, HEK293 TRPC4beta/mu-opioid, 1 µM, confirmation (AID 2554;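 active = primary screen hit whose fluorescence ratio, in both repeats, exceeds the weak agonist control mean by 3 SD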). Particulars: DAMGO EC20, Fluo-4 calcium flux, at 1 µM; active compounds read high.
Experiment [4] concerns TRPC4 beta (transient receptor potential cation channel C4), mouse. Put plainly: potentiation of DAMGO EC20 TRPC4 response – cell-based, Fluo-4, HEK293 TRPC4beta/mu-opioid, confirmation (AID 2555;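 active = primary screen hit whose calcium fluorescence ratio, in both repeats, exceeds the weak agonist control mean by 3 SD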). The conditions noted are these: DAMGO EC20, Fluo-4 calcium flux, at 10 µM; active compounds read high.
In experiment [5] the target is Short transient receptor potential channel 4 (Mus musculus) (UniProt Q9QUQ5). Put plainly: blockers of DAMGO-evoked TRPC4 calcium flux – cell-based, Fluo4, HEK293 TRPC4beta/mu-opioid, confirmation (AID 2636;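 active = calcium signal cut by more than 3 SD below the full-agonist control yet still positive, in both repeats and the earlier primary screen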). The conditions noted are these: at 10 µM; active compounds read high.
Short transient receptor potential channel 4 (Mus musculus), sequence (Q9QUQ5 whole entry, looked up): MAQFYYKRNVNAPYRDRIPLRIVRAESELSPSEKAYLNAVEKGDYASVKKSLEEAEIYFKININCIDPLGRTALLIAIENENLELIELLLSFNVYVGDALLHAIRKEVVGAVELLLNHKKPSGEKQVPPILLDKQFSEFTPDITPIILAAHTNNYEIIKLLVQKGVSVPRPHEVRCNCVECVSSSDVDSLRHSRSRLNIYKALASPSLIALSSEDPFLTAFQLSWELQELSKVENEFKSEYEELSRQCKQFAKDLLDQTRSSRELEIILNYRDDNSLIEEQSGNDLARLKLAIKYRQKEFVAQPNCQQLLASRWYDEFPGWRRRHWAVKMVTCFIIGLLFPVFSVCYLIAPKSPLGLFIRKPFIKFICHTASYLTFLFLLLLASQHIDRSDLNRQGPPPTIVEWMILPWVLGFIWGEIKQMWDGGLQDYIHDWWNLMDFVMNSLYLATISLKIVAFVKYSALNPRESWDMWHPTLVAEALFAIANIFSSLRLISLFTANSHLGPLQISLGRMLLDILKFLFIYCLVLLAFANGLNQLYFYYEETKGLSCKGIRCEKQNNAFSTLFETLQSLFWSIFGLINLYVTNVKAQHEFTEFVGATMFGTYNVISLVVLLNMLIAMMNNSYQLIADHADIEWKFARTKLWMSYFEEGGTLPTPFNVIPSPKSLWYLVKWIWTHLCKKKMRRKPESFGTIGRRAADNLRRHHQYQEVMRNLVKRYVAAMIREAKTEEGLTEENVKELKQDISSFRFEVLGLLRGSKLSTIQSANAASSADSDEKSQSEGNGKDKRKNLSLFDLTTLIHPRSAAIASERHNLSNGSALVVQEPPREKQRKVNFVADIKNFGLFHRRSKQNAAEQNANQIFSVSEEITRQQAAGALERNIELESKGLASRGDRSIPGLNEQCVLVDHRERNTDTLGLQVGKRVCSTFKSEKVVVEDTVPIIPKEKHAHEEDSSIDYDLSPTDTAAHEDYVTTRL
The target is the same in experiment [6]. The experiment is described as follows: blockers of DAMGO-evoked TRPC4 calcium flux – cell-based, second round, Fluo4, HEK293 TRPC4beta/mu-opioid, 1 µM, confirmation (AID 2637;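 active = calcium signal ratio cut to more than 3 SD under the fully stimulated control mean yet still positive, in both repeats and the primary screen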;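 as to inhibition: percent of integrated ratio relative to wells lacking test compound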). Particulars: at 1 µM; active compounds read high.
For experiment [7] the target is unchanged. The experiment is described as follows: potentiation of DAMGO-evoked TRPC4 calcium signal – cell-based, HEK293 TRPC4/mu-opioid, Fluo-4 calcium, EC20 DAMGO, dose response (AID 434941;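 active = earlier screen potentiator hit that boosts the TRPC4 ion channel at some dose, with a dose response; inactive = no potentiation, no dose response, or not a prior hit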;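 also: calcium entry triggered by an EC20 dose of DAMGO at the co-expressed mu-opioid receptor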).
Experiment [8] concerns the target Short transient receptor potential channel 6 (Mus musculus) (UniProt Q61143). Put plainly: TRPC6 blockade by TRPC4 inhibitor hits – cell-based, HEK293, membrane potential dye, duplicate, selectivity assay for TRPC4 inhibitor project, confirmation (AID 434948;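 active = active in primary screen and both duplicates, each dropping signal beyond three positive-control SD with fluorescence still positive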). The conditions noted are these: HEK293 TRPC6, membrane potential dye fluorescence, at 10 µM, stimulated with maximal-effect acetylcholine; active compounds read high.

Experiment [9] has the same target. Put plainly: TRPC6 opening by TRPC4 activator hits – cell-based, HEK293, membrane potential dye, duplicate, selectivity assay for TRPC4 activator project, confirmation (AID 434950;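 active = membrane potential signal rise above negative control mean plus 3 SD in both duplicates, also active in the earlier TRPC4 screen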;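 also: 0% = buffer only wells and 100% = acetylcholine maximal-effect wells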). Particulars: HEK293 TRPC6, membrane potential fluorescence, at 10 µM; activation: active compounds read high; outcome: activation.
Experiment [10] has the same target. The experiment is described as follows: positive modulators of mouse TRPC6 channel – HEK293 cells, membrane potential dye, duplicate, selectivity assay for TRPC4 potentiator project, confirmation (AID 434952;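 active = compound raising the membrane signal above positive-control mean plus 3 SD in both repeats, and a primary screen hit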). Particulars: HEK293 TRPC6, membrane potential dye fluorescence, at 10 µM, maximal acetylcholine added after compound; active compounds read high.
For experiment [11], the target named is Short transient receptor potential channel 4 (Mus musculus) (UniProt Q9QUQ5). Put plainly: calcium flux activators in TRPC4/5HT1a cells, counter-screen for TRPC4 activator project, cell-based, second counter screen, HEK293 TRPC4/5HT1a, Fluo-4 (AID 434977;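 active = calcium signal rise above buffer-control mean plus 5 SD in both duplicates, and also a hit in the primary screen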;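 as to activation: plate controls were assay buffer for no effect and maximal serotonin response for full effect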). The conditions noted are these: Fluo-4 calcium flux, at 10 µM; active compounds read high.
Experiment [12] in a line: serotonin-gated TRPC4 signal block – cell-based, second counter screen, HEK293 TRPC4/5HT1a, Fluo-4, counter-screen for TRPC4 inhibitor project, confirmation (AID 434978;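 active = primary screen active whose calcium signal fell more than 3 SD beyond the full-serotonin control mean in both duplicate plates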;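 as to outcome: serotonin given first at submaximal then at maximal dose after compound preincubation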). The conditions noted are these: Fluo-4 calcium flux, at 10 µM, serotonin added to trigger calcium flux; active compounds read high.
In experiment [13] the test system is TRPC4 (mouse), co-expressed with 5HT1a in HEK293. The experiment is described as follows: enhancement of serotonin-evoked TRPC4 response – cell-based, second counter screen, HEK293 TRPC4/5HT1a, Fluo-4, counter-screen for TRPC4 potentiator project, confirmation (AID 434979;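 active = signal rise over 3 SD above mean of control wells given weak agonist, in both repeats and first screen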). Particulars: Fluo-4 calcium flux, at 10 µM, serotonin added at its EC20 dose; active compounds read high.

The nature of experiment [14]: nonspecific calcium rise without TRPC4 – cell-based, HEK293 mu-opioid receptor line, counter-screen for TRPC4 activator project, confirmation (AID 449723;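 active = hit in primary screen, with calcium signal over 5 SD above buffer well mean in both duplicates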;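 also: counter screen cells carry the mu-opioid receptor alone and lack TRPC4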). The conditions noted are these: HEK293 mu-opioid cells, Fluo-4 calcium fluorescence, at 10 µM; active compounds read high.
The nature of experiment [15]: nonspecific potentiation of DAMGO calcium response – cell-based, HEK293 mu-opioid receptor line, counter-screen for TRPC4 allosteric potentiator project, confirmation (AID 449724;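 active = calcium signal rise more than 3 SD above the low-dose agonist control mean, in both duplicate plates and the primary screen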;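 also: HEK293 cells carrying mu-opioid receptor only with no TRPC4 channel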). Particulars: HEK293 mu-opioid receptor cells, Fluo-4 calcium flux, at 10 µM, compound added before EC20 DAMGO stimulus; active compounds read high.

Short transient receptor potential channel 6 (Mus musculus), sequence (Q61143 whole entry, looked up): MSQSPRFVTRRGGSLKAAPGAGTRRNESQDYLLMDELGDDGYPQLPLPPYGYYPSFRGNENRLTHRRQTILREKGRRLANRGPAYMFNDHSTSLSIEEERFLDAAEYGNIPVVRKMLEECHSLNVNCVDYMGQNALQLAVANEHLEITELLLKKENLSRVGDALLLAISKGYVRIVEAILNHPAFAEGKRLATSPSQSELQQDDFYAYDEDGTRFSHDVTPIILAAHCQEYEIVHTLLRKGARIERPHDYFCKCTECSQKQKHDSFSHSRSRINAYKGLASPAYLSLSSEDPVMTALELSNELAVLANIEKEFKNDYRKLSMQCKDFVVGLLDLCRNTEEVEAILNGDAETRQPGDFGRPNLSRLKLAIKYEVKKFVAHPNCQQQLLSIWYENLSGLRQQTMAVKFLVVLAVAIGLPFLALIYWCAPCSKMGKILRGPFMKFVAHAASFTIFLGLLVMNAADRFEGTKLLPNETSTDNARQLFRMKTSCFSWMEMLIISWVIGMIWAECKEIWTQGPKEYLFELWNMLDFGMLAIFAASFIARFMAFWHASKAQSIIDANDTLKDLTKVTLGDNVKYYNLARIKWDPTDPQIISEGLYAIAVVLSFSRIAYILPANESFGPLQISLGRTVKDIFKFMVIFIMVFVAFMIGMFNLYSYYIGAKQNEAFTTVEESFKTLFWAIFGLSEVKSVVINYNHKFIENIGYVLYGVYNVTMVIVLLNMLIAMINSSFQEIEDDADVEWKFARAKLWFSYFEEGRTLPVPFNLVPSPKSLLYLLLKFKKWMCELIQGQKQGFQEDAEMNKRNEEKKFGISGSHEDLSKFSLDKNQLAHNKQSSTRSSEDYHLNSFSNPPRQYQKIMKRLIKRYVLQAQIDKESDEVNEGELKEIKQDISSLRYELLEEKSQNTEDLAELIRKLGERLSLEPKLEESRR

`CC1CCCN(CCOCCOc2ccccc2-c2ccccc2)C1` (stereo not given): the outcome in experiment [1], in [2], in experiment [3], in experiment [4], in experiment [7] and in experiment [8] was inactive. Further, the outcome in experiment [10], in experiment [11], in experiment [13], in experiment [14] and in [15] was inactive. The figures for the inhibition in experiment [5], in [6] and in experiment [12] were 90% (active), 53% (active) and 30.7% (active), respectively. In addition, the activation in experiment [9] was 82% (active).
Take `COc1ccccc1NS(=O)(=O)c1cccc(C(=O)NC2CCN(Cc3ccccc3)CC2)c1`: the values for the activation in experiment [1] and in [9] were 90% (active) and 38.5% (active), respectively. Also, the result in experiment [2], in experiment [3], in experiment [4], in experiment [5], in experiment [7] and in [8] was inactive. For the same compound, the outcome in experiment [10], in experiment [11], in experiment [12], in [13], in experiment [14] and in experiment [15] was inactive. For the same compound, the inhibition in experiment [6] is 72% (active).
With `CC(NCc1cc(Br)ccc1OCC(=O)NCc1ccccc1)c1ccccc1` (stereo not given), the outcome in experiment [1], in [2], in experiment [3], in experiment [4], in experiment [6] and in [7] was inactive. In addition, the compound was called inactive in experiment [8], in experiment [10], in experiment [11], in experiment [13], in experiment [14] and in experiment [15]. In addition, the inhibition in experiment [5] was 100% (active); in [12], 35.1% (active). Besides, in [9], the activation is 55% (active).
On to `OC(CNC1CCCc2ccccc21)COc1c(Cl)cccc1Cl` (stereo not given), for which the activation in experiment [1] is 86% (active); in experiment [9], 101% (active); in experiment [11], 9.49% (active); in experiment [14], 14.8% (active). Moreover, the outcome in experiment [2], in experiment [3], in [4], in experiment [5], in experiment [7] and in [8] was inactive. Moreover, the result in experiment [10], in [13] and in experiment [15] was inactive. Moreover, the inhibition is 52% (active) in [6] and 35.9% (active) in [12].
Take `CN(C)C(CNC(=O)c1ccc(C(F)(F)F)cc1)c1ccco1` (stereo not given): the activation in [1] is 55% (active); in experiment [9], 28.5% (active). Also, the outcome in experiment [2], in experiment [3], in experiment [4], in experiment [7], in [8] and in [10] was inactive. For the same compound, the result in experiment [11], in [12], in [13], in [14] and in experiment [15] was inactive. Further, the results for the inhibition in [5] and in experiment [6] were 96% (active) and 92% (active), respectively.
Consider `OCC1(CC2CCCCO2)CCN(Cc2nc3ccccc3[nH]2)CC1` (stereo not given), for which the result in experiment [1], in [2], in experiment [3], in [4], in experiment [6] and in experiment [7] was inactive. The call in experiment [8], in experiment [10], in experiment [11], in experiment [12], in experiment [13] and in [14] was inactive. For the same compound, the result in [15] was inactive. In addition, the inhibition in experiment [5] is 67% (active). Besides, the activation in experiment [9] was 26.5% (active).
Take `OC1(c2ccccc2)CN(c2ccccc2)C2=[N+]1CCS2` (stereo not given): the outcome in experiment [1], in experiment [2], in experiment [3], in experiment [4], in experiment [6] and in [7] was inactive. The compound was called inactive in experiment [8], in [10], in experiment [11], in experiment [12], in experiment [13] and in experiment [14]. In addition, the result in [15] was inactive. Further, the inhibition in experiment [5] was 89% (active). Also, the activation in experiment [9] is 34% (active).
`CN(C)C1(CNC(=O)CC(NC(=O)c2ccccc2Cl)c2ccccc2)CCCCC1` (stereo not given): the result in [1], in experiment [2], in experiment [3], in experiment [4], in experiment [7] and in experiment [8] was inactive. Further, the result in [10], in experiment [11], in [12], in experiment [13], in [14] and in [15] was inactive. Moreover, the inhibition in [5] is 88% (active); in experiment [6], 78% (active). In experiment [9], the activation was 44.5% (active).
